EBV gp42 block = Epstein-Barr virus gp42 inhibitors, primary screen, biochemical, uHTS, fluorescence polarization | Fluorescence polarization binding assay, mP read-out | inhibition, % (tested at 21.74 µM) | 220,000 compounds, 0.42% hits | AID 1085, 2008; in the data active = inhibition above about 50%
GLD-1 TGE inh = GLD-1/TGE RNA complex disruptors, primary screen, biochemical, fluorescence polarization; Female germline-specific tumor suppressor gld-1 (Caenorhabditis elegans), Q17339; purified GLD-1 + fluorescein TGE RNA; inhibition, % at 5.96 µM; 320,000 compounds, 0.44% hits; AID 2280, 2010;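 active = percent inhibition above a per-plate cutoff, the plate mean of test compounds plus 3 SD, cut at about 30% in these data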;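 also: 0% = DMSO wells with GLD-1 and probe and 100% = wells lacking GLD-1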
Target sequence (Q17339 whole entry, looked up): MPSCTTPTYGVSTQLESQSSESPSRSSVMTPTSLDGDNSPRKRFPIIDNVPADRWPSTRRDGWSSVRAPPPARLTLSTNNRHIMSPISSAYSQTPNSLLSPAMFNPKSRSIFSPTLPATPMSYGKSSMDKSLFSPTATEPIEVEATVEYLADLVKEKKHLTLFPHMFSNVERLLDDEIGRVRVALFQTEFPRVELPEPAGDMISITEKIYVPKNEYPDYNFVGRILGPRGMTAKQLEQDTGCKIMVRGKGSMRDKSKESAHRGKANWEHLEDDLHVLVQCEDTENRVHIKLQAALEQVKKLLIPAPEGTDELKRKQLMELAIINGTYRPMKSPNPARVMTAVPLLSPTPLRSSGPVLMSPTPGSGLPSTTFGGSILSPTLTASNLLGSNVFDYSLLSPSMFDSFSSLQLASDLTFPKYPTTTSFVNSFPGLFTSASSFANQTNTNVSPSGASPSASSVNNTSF
MEX-5 binding = MEX-5 zinc finger RNA-binding disruptors – biochemical, C. elegans, fluorescence polarization, MLPCN library, primary screen | Zinc finger protein mex-5 (Caenorhabditis elegans), Q9XUB2 | MEX-5/FITC-TCR2 RNA binding; hits give low values | activity score (negative = inhibition of binding), % at 10 µM | 300,000 compounds, 0.38% hits;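 active = inhibition past about -25% in most replicates, and total fluorescence under double the plate's negative control median, limit read from the data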;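 also: 0% = DMSO and -100% = 5 µM competing unlabeled TCR2 RNA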
BCLXL inh = inhibitors of human Bcl-xL, primary screen, biochemical, fluorescence polarization, HTS. Bcl-2-like protein 1 (Homo sapiens), Q07817. GST-Bcl-xL / FITC-Bim BH3 peptide fluorescence polarization. inhibition, % at 10.9 µM. 320,000 compounds, 0.7% hits. AID 2129, 2009;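 active = inhibition above the mean of all tested compounds plus 3 SD, cutoff set per campaign, cut at about 30% in these data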;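 also: 0% = DMSO wells and 100% = unlabeled Bim-BH3 peptide competitor; inhibitors lower millipolarization by displacing the labeled peptide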
MCL1-BIM inh = inhibitors of MCL1 binding to BIM-BH3, primary screen, biochemical, fluorescence polarization; Induced myeloid leukemia cell differentiation protein Mcl-1 (Homo sapiens), Q07820; GST-MCL1 / FITC-Bim-BH3 fluorescence polarization; inhibition, % at 10.9 µM; 320,000 compounds, 0.68% hits; AID 2057, 2009;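 active = inhibition above the mean inhibition of all tested compounds plus 3 SD, set per campaign, cut at about 40% in these data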;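 also: 0% = DMSO wells and 100% = unlabeled Bim-BH3 peptide control; higher means more loss of mP so more displacement of Bim peptide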
GLD-1 TGE cf = GLD-1/TGE RNA binding inhibitors, retest, confirmation, biochemical, fluorescence polarization, triplicate | shares compounds with GLD-1 TGE inh | GLD-1/FL-TGE RNA fluorescence polarization | inhibition, % at 5.96 µM | 550 compounds, 10% hits;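 active = average inhibition across triplicates above the hit cutoff set in the primary screen, cut at about 32% in these data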;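 also: 0% = GLD-1 with RNA probe and DMSO and 100% = wells lacking GLD-1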
The depositor's hits bear a star; ? = inconclusive; nt = no result shown. Only some compounds are listed: those with a hit (about 1.3% of all), similar ones and a draw of the others.

SMILES	EBV gp42 block	GLD-1 TGE inh	MEX-5 binding	BCLXL inh	MCL1-BIM inh	GLD-1 TGE cf
CC(C)CN(C(=O)CSc1nc2ccccc2c(=O)n1C)C1CCS(=O)(=O)C1 (stereo unspecified)	nt	-2	nt	-5	0	nt
CS(=O)(=O)c1sc2nc(-c3cccs3)cc(-c3ccccc3)c2c1N	-29	53*	2	23	-3	-14
CCN(CC)CCNc1cc(C)c(C#N)c2nc3ccccc3n12	nt	32*	-7	33*	35	5
CC1Oc2ccccc2N(CC(=O)NCCN2CCOCC2)C1=O (stereo unspecified)	nt	37*	1	31*	49*	4
COc1ccccc1C(=O)Nc1ccc(S(=O)(=O)N2CCCCC2)cc1	nt	-2	-3	0	-1	nt
C=CCS/C(N)=N\N=C\c1cc(Br)cc([N+](=O)[O-])c1O	-1	3	3	7	9	nt
Cc1ccc(C(=O)Nc2nnc(CC(=O)N/N=C/c3ccncc3)s2)cc1	2	-5	1	1	-1	nt
CCOC(=O)CNc1c(-c2ccc(OC)cc2)nc2ccc(Cl)cn12	12	37*	-11	16	18	20
CCOC(=O)C1CCN(C(=O)c2ccc3c(c2)NC(=O)/C(=C\c2ccc(C)cc2)S3)CC1	nt	35*	?	37*	42*	19
COC(=O)CP(=O)(c1ccccc1)c1ccccc1	-10	39*	0	32*	37	-1
CCc1ccc(OCC(O)Cn2c(N3CCCCC3)nc3c2c(=O)[nH]c(=O)n3C)cc1 (stereo unspecified)	nt	36*	0	3	-1	-3
CC(CCC(C)C(C)(C)C)[C@@H]1CC[C@H]2C3C[C@H](OS(O)(=S)=S)[C@H]4C[C@H](OS(O)(=S)=S)[C@@H](OS(O)(=S)=S)C[C@]4(C)[C@H]3CC[C@]12C (stereo partly specified) (tested in a mixture with another compound)	nt	85*	nt	nt	nt	72*
Nc1nnc(CC(=O)N/N=C/c2cccc([N+](=O)[O-])c2)s1	-12	0	2	8	3	nt
Cc1ccnc(Nc2nc(-c3ccc(O)cc3)cs2)c1	nt	2	1	8	9	nt
C#CCNC(=O)C1=C[C@H](C(C)(C)C)C[C@H](OCCCCO)O1	nt	3	1	-1	2	nt
NNC(=O)c1cc(C23CC4CC(CC(C4)C2)C3)nc2ccccc12	nt	60*	-1	1	1	-8
COCCn1c(CN2CCN(c3ccccc3)CC2)nc2c1c(=O)n(C)c(=O)n2C	nt	33*	0	28	38	-2
CCc1ccc(NC(=O)C2CCCN(S(=O)(=O)c3cnc[nH]3)C2)cc1 (stereo unspecified)	nt	61*	1	2	7	-1
O=C(Nc1cccc2ccccc12)c1ccccc1Cl	nt	51*	0	0	0	1
COc1ccc(OC)c(NC(=O)c2cc3c(cc2Cl)N2CCCCCC2=NS3(=O)=O)c1	nt	35*	nt	nt	nt	-8
COCCCNC(=O)/C(C#N)=C/c1c(N2CCN(c3cccc(Cl)c3)CC2)nc2c(C)cccn2c1=O	nt	-6	1	10	7	nt
COc1ccc(CNC(=O)COC(=O)CN2C(=O)C3CC=CCC3C2=O)cc1 (stereo unspecified)	nt	6	nt	nt	nt	nt
Cc1ccc(NC(=O)CN2C(=O)N/C(=C/c3ccc(C)o3)C2=O)cc1	-46	38*	-6	20	31	-70
N#CC1=C(N)C2=CCCC[C@H]2[C@H](c2ccccc2)C1(C#N)C#N	28	40*	-17	35*	42*	-3
Cc1ccc(-c2csc3ncnc(N4CCN(C(=O)c5ccco5)CC4)c23)cc1	nt	-1	nt	-6	-12	nt
CCOc1ccc(C2(C)CC(=O)N(C)C2=O)cc1 (stereo unspecified)	nt	5	1	-3	0	nt
Cc1ccc(Cn2ncc3c(NN)ncnc32)cc1	nt	nt	0	nt	nt	nt
COc1ccc2c(Cl)c(C(=O)N/N=C/c3ccc4c(c3)OCO4)sc2c1	-14	-14	-2	-6	-2	nt
